Pf growth 48h: inhibits P. falciparum growth in the first generation, 48 h; P. falciparum luciferase growth in erythrocytes, 48 h; Potency, µM (highest dose often 28.7 µM), without a hit: at the highest dose activity change, negative = inhibition, most hits filed as inhibitors; 310,000 tested, 5.9% active; further: potency means the concentration at half of the fitted maximal effect; on the % scale 0 is the no-effect control and ±100 the full control effect
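Luciferase-expressing parasites in RBCs, 2% Hct / 0.1% parasitemia final; RPMI 1640 + 0.5% Albumax; 37 C, 5% CO2, one generation; luminescence read-out, lower signal = inhibition.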
HCV inhibitor: inhibitors of hepatitis C virus infection. Huh7.5.1 HCVcc-Cre infection, luciferase reporter, 44 h. Potency, µM (series often up to 41.8 µM), inactives show at the top dose activity change, negative = inhibition, usual class: inhibitors. 340,000 tested, 3.4% active. AID 651820; further: potency means the concentration at half of the fitted maximal effect; on the % scale 0 is the no-effect control and ±100 the full control effect
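Infectious HCVcc-Cre (~0.5 moi) was added to cells just after compound, with cells seeded 4 h earlier at 1,000 per well. Luciferase activity after 44 h culture reported infection; substrate was incubated 15 min at room temperature before reading.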
AMA1 RON2 block: AMA1-RON2 (P. falciparum) interaction inhibition. 360,000 tested, 0.2% active. AlphaScreen AMA1-biotinylated RON2 peptide binding. AID 720542. Potency, µM (highest dose often 58.2 µM), for inactives: at the highest dose activity change, negative = inhibition, actives largely listed as inhibitors;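 further: potency means the concentration at half of the fitted maximal effect; 0% = vehicle wells and -100% = peptide control; nearly all actives have a fitted effect of over 45% in size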
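AMA1 (3D7) with his tag at 25 nM final met compounds first, then biotinylated RON2 peptide at 25 nM; detection used donor plus acceptor beads, 10 µg/mL apiece, read by AlphaScreen after 30 min at room temperature.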
Shiga toxin inh: blocks Shiga toxin action in Vero cells. inhibition, % at 38.7 µM. 290,000 tested, 9.2% active. Vero cells, Shiga toxin protein synthesis inhibition reporter. AID 2315; in the data active means inhibition mostly above about 28%, no sharp cut-off; inactive means mostly below about 43%; further: 0% is about no effect
Pf growth 96h: P. falciparum growth inhibition at 96 hours; Potency, µM (top dose mostly 28.7 µM), for inactives: top-dose activity change, negative = inhibition, actives largely listed as inhibitors; 320,000 tested, 6.9% active; P. falciparum luciferase reporter growth, 96 h; further: potency means the concentration at half of the fitted maximal effect; on the % scale 0 is the no-effect control and ±100 the full control effect
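Delayed-death screen, second-generation endpoint: infected erythrocytes, 2% hematocrit, 0.05% parasitemia final; 96 hours at 37 C, 5% CO2; luciferase detection reagent; luminescence decrease equals reduced growth.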
CHX counter: counter-screen for Shiga toxin inhibitors: cycloheximide protein synthesis inhibition. cell reporter, cycloheximide protein synthesis inhibition counterscreen. max response, %. 300,000 tested, 12% active; in the data active means max response mostly above about 13%, no sharp cut-off; inactive means mostly below about 14%; further: read at 38.3 µM for the half of the compounds with a filed dose; 0% is about no effect
The depositor's hits bear a star; [ ] = another dose, or the depositor's remark. The list is not random: actives were taken first. Their share in the collection is about 21%. Unless noted, the call rests on the fitted dose curve; in most records, active means well fitted curve in the direction sought with a large enough effect; inconclusive means small, poorly fitted or top-dose-only effect, or another doubt; inactive means no such curve, though single readings can be large; an effect the other way counts as inactive or inconclusive.

`Cc1nc(CN2C(=O)C3(CCC3)ON=C2c2cccc(Cl)c2)cs1` gave AMA1 RON2 block -1%.
`CN1C(=O)C(=Cc2ccccc2Oc2ccc(Cl)cc2)C(=O)N(C)C1=O` gave Pf growth 48h -3%, HCV inhibitor 24%, AMA1 RON2 block 3%, Shiga toxin inh -2, Pf growth 96h -7% and CHX counter -1.
For CC(=NNc1ccccc1)C(C)=NNc1ccccc1 the results were HCV inhibitor 12% and AMA1 RON2 block -2%.
Screening O=[N+]([O-])c1ccc(C[n+]2cccc3ccccc32)cc1 returned Pf growth 48h 10µM*, HCV inhibitor 8%, AMA1 RON2 block 2%, Shiga toxin inh 4, Pf growth 96h inconclusive and CHX counter 9.
Cc1ncc(CO)c(CO)c1O was read as Pf growth 48h 2%, HCV inhibitor 11%, AMA1 RON2 block -2% and Pf growth 96h 28%.
O=C(Nc1ccc(NC(=O)c2cccs2)cc1Cl)c1ccco1 was read as Pf growth 48h 86%, HCV inhibitor 0%, AMA1 RON2 block -12%, Shiga toxin inh 96*, Pf growth 96h 13% and CHX counter 38*.
O=C(CN1CCOCC1)Nc1ncc(Cc2cccc(Cl)c2)s1 was read as Pf growth 48h -12%, HCV inhibitor -4%, AMA1 RON2 block 16%, Shiga toxin inh -7, Pf growth 96h -28% and CHX counter -1.
For C#CCO[C@@H]1C[C@H](n2cnc3c(NC(=O)c4ccccc4)ncnc32)O[C@@H]1CO the results were Pf growth 48h 37%, HCV inhibitor 29%, AMA1 RON2 block -5%, Shiga toxin inh 39, Pf growth 96h 99% and CHX counter 21*.
Screening O=C(NCc1ccc(F)cc1F)Nc1cnccc1C(F)(F)F returned Pf growth 48h -2%, HCV inhibitor -5%, AMA1 RON2 block -2%, Shiga toxin inh -2, Pf growth 96h -9% and CHX counter -2.
O=C(O)c1ccccc1N/N=C/c1cc(Br)cc(Br)c1O was read as Pf growth 48h 169%, HCV inhibitor -5%, AMA1 RON2 block -24%, Shiga toxin inh 127*, Pf growth 96h 353% and CHX counter 37*.
COc1ccc(N=Nc2nc(-c3ccccc3)c(-c3ccccc3)[nH]2)cc1 was read as Pf growth 48h inconclusive, HCV inhibitor inconclusive, AMA1 RON2 block inconclusive, Shiga toxin inh -3, Pf growth 96h inconclusive and CHX counter -3.
Screening O=C(/C=C/c1ccc2c(c1)OCO2)c1ccc(F)cc1 returned Pf growth 48h 0%, HCV inhibitor 9%[8.37 µM], AMA1 RON2 block -6%, Shiga toxin inh 78*, Pf growth 96h inconclusive and CHX counter 42*.
`Cc1cccc(N=Nc2cn[nH]c2-c2ccco2)c1` gave Pf growth 48h inactive, HCV inhibitor inconclusive, AMA1 RON2 block 3%, Shiga toxin inh 100*, Pf growth 96h 218% and CHX counter 54*.
For CCOc1cc(S(=O)(=O)NCc2ccncc2)c(C)cc1C the results were Pf growth 48h -30%[5.75 µM], HCV inhibitor -9%, AMA1 RON2 block 12%, Shiga toxin inh 7, Pf growth 96h -3% and CHX counter -2.
Screening O=C(O)/C=C/C(=O)NNc1ncnc2ccccc12 returned Pf growth 48h 40%, HCV inhibitor -5%, AMA1 RON2 block 71%, Shiga toxin inh 81*, Pf growth 96h 0% and CHX counter 31*.
Screening COc1ccc(C2C(C(=O)N3CCN(c4ccccn4)CC3)CCC(=O)N2c2ccc(OC)cc2)cc1 (centres undefined) returned Pf growth 48h -5%, HCV inhibitor 4%, AMA1 RON2 block -1%, Shiga toxin inh 7, Pf growth 96h 9% and CHX counter 1.
Screening COc1ccc(CCNC(=O)C(=O)c2c[nH]c3ccccc23)cc1OC returned Pf growth 48h 7%, HCV inhibitor -21%, AMA1 RON2 block -4%, Shiga toxin inh 11, Pf growth 96h inconclusive and CHX counter 9.
`COCCNC(=O)Cn1nc(-c2ccc(C)cc2)c2ccccc2c1=O` gave Pf growth 48h 29%, HCV inhibitor 2%, AMA1 RON2 block -7%, Shiga toxin inh 18, Pf growth 96h 7% and CHX counter -3.

High-throughput results: PubChem BioAssay, National Center for Advancing Translational Sciences (NCATS)
